A short description of assay [1]: NCI Yeast Anticancer Drug Screen. Data for the rad50 strain (AID 155).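 Also: 0% = growth of vehicle-only cultures of the same strain.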 As to conditions: S. cerevisiae rad50 strain growth inhibition, stronger effect = higher value. In a few lines:
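Vehicle-treated cultures provide the reference for the growth inhibition reported for compound-exposed, repair-deficient yeast.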

The nature of assay [2]: NCI Yeast Anticancer Drug Screen. Data for the mec2-1 strain (AID 157). As to conditions: S. cerevisiae mec2-1 strain, stronger effect = higher value. The procedure, abridged: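 Yeast mec2-1 mutant treated with compound. Readout: growth inhibition vs vehicle controls.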
Assay [3] is described as follows: NCI Yeast Anticancer Drug Screen. Data for the sgs1 mgt1 strain (AID 161).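 Also: 0% = growth of cultures given vehicle only.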 As to conditions: S. cerevisiae sgs1 mgt1 strain, stronger effect = higher value. In a few lines: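 Inhibition of yeast growth, normalised to vehicle-treated controls, is reported for a strain bearing genetic alterations in DNA damage repair.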
The nature of assay [4]: NCI Yeast Anticancer Drug Screen. Data for the cln2 rad14 strain (AID 165).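 Also: 0% = growth equal to vehicle treated cultures.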 As to conditions: S. cerevisiae cln2 rad14 strain, stronger effect = higher value. The procedure, abridged:
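cln2 rad14 yeast strain; compound exposure; growth inhibition read vs vehicle controls.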

Assay [5] in a line: NCI Yeast Anticancer Drug Screen. Data for the bub3 strain (AID 167). The note with it: S. cerevisiae bub3 mutant strain, stronger effect = higher value. The procedure, abridged:
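Mutant yeast screening strain plus compound; vehicle-treated cultures serve as the 0% inhibition reference.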

Assay [6] can be described thus: NCI Yeast Anticancer Drug Screen. Data for the mlh1 rad18 strain (AID 175). The note with it: S. cerevisiae mlh1 rad18 strain growth inhibition, stronger effect = higher value. The procedure, abridged: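 Yeast w/ defined DNA-repair lesions; compound exposure; growth vs vehicle controls → % inhibition.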
Where [7] appears, read: at 5.0 µM (retest, dose inferred, filed as 0.5).
Where [8] appears, read: at 50.0 µM (retest, dose inferred, filed as 5.0).

Where “and” joins values, the source holds several entries; their conditions need not be identical. Equal values may be shown once. About 79,000 compounds went through this panel and 15% of them were active in at least one assay; those are over-represented in the sample as a whole. A structure can be active in one record and inactive in another. Calls of active or inactive are those of the source. Rule as the data show it: active = growth inhibition above about 70%; inactive = the rest.

Turning to `Cc1cc(O)c(C(C)C)cc1Cl`, the growth inhibition was 5% (inactive) in assay [1] (setting [7]); 79% (active) in assay [1] (setting [8]); 53.1% (inactive) and 98.7% (active) in assay [1] (at 50.0 µM); 4% (inactive) in assay [2] (setting [7]); 90% (active) in assay [2] (setting [8]); 41% (inactive) and 98.6% (active) in assay [2] (at 50.0 µM). The growth inhibition in assay [3] (setting [7]) was -6% (inactive); in assay [3] (setting [8]) it was 38% (inactive); in assay [3] (at 50.0 µM), 45.5% (inactive) and 99.2% (active); in assay [4] (setting [7]) it was -4% (inactive); in assay [4] (setting [8]), 48% (inactive); in assay [4] (at 50.0 µM), 4.75% (inactive) and 79.6% (active). Also, the growth inhibition in assay [5] (setting [7]) is -4% (inactive); in assay [5] (setting [8]) it was 98% (active); in assay [5] (at 50.0 µM), 13.2% (inactive) and 97.5% (active); in assay [6] (setting [7]), 7% (inactive); in assay [6] (setting [8]), 84% (active); in assay [6] (at 50.0 µM), 26.8% (inactive) and 98.8% (active).
Consider `O=C(CC(=O)CC(O)(c1ccccc1)c1ccccc1)CC(=O)c1ccccc1`, for which the growth inhibition in assay [1] (setting [7]) is -4% (inactive); in assay [1] (setting [8]), 95% (active); in assay [1] (at 50.0 µM), 98.4% (active); in assay [2] (setting [7]) it was -10% (inactive); in assay [2] (setting [8]), 98% (active); in assay [2] (at 50.0 µM), 98% (active). Besides, the growth inhibition in assay [3] (setting [7]) was 0% (inactive); in assay [3] (setting [8]) it was 98% (active); in assay [3] (at 50.0 µM) it was 98% (active); in assay [4] (setting [7]), -11% (inactive); in assay [4] (setting [8]), 94% (active); in assay [4] (at 50.0 µM) it was 98% (active). The growth inhibition in assay [5] (setting [7]) was -8% (inactive); in assay [5] (setting [8]), 96% (active); in assay [5] (at 50.0 µM), 97.2% (active); in assay [6] (setting [7]), 30% (inactive); in assay [6] (setting [8]), 97% (active); in assay [6] (at 50.0 µM) it was 98% (active).
`C=CCC(O)c1ccc(C(C)C)cc1` (centres undefined): the growth inhibition was 3% (inactive) in assay [1] (setting [7]); 7% (inactive) in assay [1] (setting [8]); 18.9% (inactive) and -7.9% (inactive) in assay [1] (at 50.0 µM); 1% (inactive) in assay [2] (setting [7]); -3% (inactive) in assay [2] (setting [8]); -7.55% (inactive) and -1.05% (inactive) in assay [2] (at 50.0 µM). The growth inhibition in assay [3] (setting [7]) was -2% (inactive); in assay [3] (setting [8]), 1% (inactive); in assay [3] (at 50.0 µM), -5.65% (inactive) and 13.1% (inactive); in assay [4] (setting [7]), -3% (inactive); in assay [4] (setting [8]) it was 0% (inactive); in assay [4] (at 50.0 µM), -5% (inactive) and 16.4% (inactive). Also, the growth inhibition in assay [5] (setting [7]) was 10% (inactive); in assay [5] (setting [8]), 16% (inactive); in assay [5] (at 50.0 µM) it was -2.85% (inactive) and -2.2% (inactive); in assay [6] (setting [7]) it was 0% (inactive); in assay [6] (setting [8]), 7% (inactive); in assay [6] (at 50.0 µM) it was 15.4% (inactive) and -13.9% (inactive).
As for `C#CC(C)(C)OC(=O)Nc1ccccc1`, the growth inhibition is 5% (inactive) in assay [1] (setting [7]); 86% (active) in assay [1] (setting [8]); 12.6% (inactive) and 89.2% (active) in assay [1] (at 50.0 µM); -14% (inactive) in assay [2] (setting [7]); 62% (inactive) in assay [2] (setting [8]); 9.3% (inactive) and 43.6% (inactive) in assay [2] (at 50.0 µM). Further, the growth inhibition in assay [3] (setting [7]) is -2% (inactive); in assay [3] (setting [8]), 80% (active); in assay [3] (at 50.0 µM), -10.1% (inactive) and 84% (active); in assay [4] (setting [7]) it was 0% (inactive); in assay [4] (setting [8]) it was 14% (inactive); in assay [4] (at 50.0 µM), -53% (inactive) and 2.95% (inactive). Besides, the growth inhibition is -6% (inactive) in assay [5] (setting [7]); 79% (active) in assay [5] (setting [8]); -7.8% (inactive) and 59.4% (inactive) in assay [5] (at 50.0 µM); -3% (inactive) in assay [6] (setting [7]); 80% (active) in assay [6] (setting [8]); 8.4% (inactive) and 86.7% (active) in assay [6] (at 50.0 µM).
On to `Clc1ccc(CN2CCCN(Cc3ccc(Cl)cc3)C2c2cc3ccccc3c3ccccc23)cc1`, for which the growth inhibition was 49% (inactive) in assay [1] (setting [7]); 99% (active) in assay [1] (setting [8]); 70% (active) in assay [1] (at 50.0 µM); 19% (inactive) in assay [2] (setting [7]); 98% (active) in assay [2] (setting [8]); 68.5% (inactive) in assay [2] (at 50.0 µM). Moreover, the growth inhibition in assay [3] (setting [7]) is 38% (inactive); in assay [3] (setting [8]), 98% (active); in assay [3] (at 50.0 µM), 87.8% (active); in assay [4] (setting [7]), 22% (inactive); in assay [4] (setting [8]) it was 96% (active); in assay [4] (at 50.0 µM), 33.1% (inactive). The growth inhibition in assay [5] (setting [7]) was 22% (inactive); in assay [5] (setting [8]), 98% (active); in assay [5] (at 50.0 µM), 98.7% (active); in assay [6] (setting [7]), 45% (inactive); in assay [6] (setting [8]), 98% (active); in assay [6] (at 50.0 µM) it was 89.2% (active).
Take `O=[N+]([O-])c1cccc2nc3ccccc3c(NCCN(CCO)CCO)c12`: the growth inhibition in assay [1] (setting [7]) is 81% (active); in assay [1] (setting [8]) it was 94% (active); in assay [1] (at 50.0 µM), 71% (active); in assay [2] (setting [7]), 88% (active); in assay [2] (setting [8]) it was 98% (active); in assay [2] (at 50.0 µM), 73.4% (active). The growth inhibition in assay [3] (setting [7]) is 91% (active); in assay [3] (setting [8]) it was 98% (active); in assay [3] (at 50.0 µM) it was 52.5% (inactive); in assay [4] (setting [7]), 95% (active); in assay [4] (setting [8]), 99% (active); in assay [4] (at 50.0 µM), 84.8% (active). For the same molecule, the growth inhibition is 79% (active) in assay [5] (setting [7]); 99% (active) in assay [5] (setting [8]); -17.6% (inactive) in assay [5] (at 50.0 µM); 90% (active) in assay [6] (setting [7]); 96% (active) in assay [6] (setting [8]); 58% (inactive) in assay [6] (at 50.0 µM).
With `CC1(C)C(c2ccccc2)=Nc2ccccc21`, the growth inhibition was 0% (inactive) in assay [1] (setting [7]); 36% (inactive) in assay [1] (setting [8]); 34.1% (inactive) in assay [1] (at 50.0 µM); 3% (inactive) in assay [2] (setting [7]); 89% (active) in assay [2] (setting [8]); 92.6% (active) in assay [2] (at 50.0 µM). Also, the growth inhibition in assay [3] (setting [7]) is -13% (inactive); in assay [3] (setting [8]) it was 61% (inactive); in assay [3] (at 50.0 µM), 32.5% (inactive); in assay [4] (setting [7]), -2% (inactive); in assay [4] (setting [8]) it was 62% (inactive); in assay [4] (at 50.0 µM), 38% (inactive). Moreover, the growth inhibition was 9% (inactive) in assay [5] (setting [7]); 94% (active) in assay [5] (setting [8]); 96.7% (active) in assay [5] (at 50.0 µM); -5% (inactive) in assay [6] (setting [7]); 46% (inactive) in assay [6] (setting [8]); 86.2% (active) in assay [6] (at 50.0 µM).
As for `NNc1nc2ccccc2s1`, the growth inhibition was 14% (inactive) in assay [1] (setting [7]); 34% (inactive) in assay [1] (setting [8]); 1.3% (inactive) and 47.8% (inactive) in assay [1] (at 50.0 µM); 10% (inactive) in assay [2] (setting [7]); 32% (inactive) in assay [2] (setting [8]); -37% (inactive) and 42.6% (inactive) in assay [2] (at 50.0 µM). In addition, the growth inhibition was 2% (inactive) in assay [3] (setting [7]); 38% (inactive) in assay [3] (setting [8]); 4.4% (inactive) and 72.5% (active) in assay [3] (at 50.0 µM); 8% (inactive) in assay [4] (setting [7]); 3% (inactive) in assay [4] (setting [8]); 0.55% (inactive) and 8.6% (inactive) in assay [4] (at 50.0 µM). In addition, the growth inhibition in assay [5] (setting [7]) is 19% (inactive); in assay [5] (setting [8]) it was 45% (inactive); in assay [5] (at 50.0 µM), 9.15% (inactive) and 89.6% (active); in assay [6] (setting [7]), 37% (inactive); in assay [6] (setting [8]) it was 64% (inactive); in assay [6] (at 50.0 µM), -7.35% (inactive) and 88.2% (active).
